Rows were chosen to be rich in hits. Some 7.8% of all compounds tested hit in one or more screens of this group.
VACV Venus inh – vaccinia inhibition (Venus reporter) | Vaccinia virus Venus reporter expression, fluorescence | actives 0.46% (n = 330,000) | Potency, µM (top dose mostly 36.5 µM), actives largely listed as inhibitors; calls by dose curve; tested in A549 cells; also: nearly all actives have a fitted effect of over 30% in size
HCMV inh – human cytomegalovirus inhibition; activity change, negative = inhibition, % at 57.5 µM; HFF cells, HCMV-luciferase reporter, 72 h; stronger effect = lower value; actives 4.5% (n = 410,000); in the data active = activity change below about -60%; inconclusive = no clear call, values can overlap the other calls; inactive = above about -39%
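Inhibition of viral replication was scored as loss of reporter luminescence in HFFs infected with HCMV-luciferase (MOI 1 PFU/cell) for 72 h; compounds tested at 2 doses, normalized to buffer and Salinomycin controls.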
Vaccinia mCherry – inhibitors of vaccinia virus infection (mCherry reporter signal). actives 0.63% (n = 310,000). Vaccinia virus mCherry reporter infection, fluorescence. AID 720579. Potency, µM (series often up to 36.5 µM), usual class: inhibitors; calls by dose curve; tested in A549 cells; also: nearly all actives have a fitted effect of over 35% in size
Lassa entry inh – blocks Lassa virus binding to or entry into cells; Lassa virus pseudotype entry inhibition, cell reporter; Potency, µM (doses to about 37.9 µM), usual class: inhibitors; actives 1.2% (n = 300,000); calls by dose curve; tested in HEK293 cells; also: nearly all actives have a fitted effect of over 50% in size
HCV inh – HCV inhibition; Huh7.5.1 HCVcc-Cre infection, luciferase reporter, 44 h; Potency, µM (highest dose often 41.8 µM), hits mostly inhibitors; actives 3.4% (n = 340,000); active = well fitted inhibition curve with a large enough effect; inconclusive = small, poorly fitted or top-dose-only effect, or another doubt; inactive = no such curve, though single readings can be large or run the other way
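Cells seeded at 1,000/well and cultured 4 h, then compounds added followed by HCVcc-Cre virus (~0.5 moi). After 44 h further culture, luciferase substrate was added, plates held 15 min at room temperature, and luminescence read for 15 sec.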
Marburg entry inh – inhibitors of Marburg virus binding or cell entry | Marburg virus pseudotyped entry inhibition, cell reporter | Potency, µM (doses to about 37.8 µM), hits mostly inhibitors | actives 1.8% (n = 300,000); calls by dose curve; tested in HEK293 cells
A number is an active result; n = inactive; u = inconclusive; x = not tested or not shown; ! = a repeat was not active; [ ] = dose if it differs, or a comment.

SMILES | VACV Venus inh | HCMV inh | Vaccinia mCherry | Lassa entry inh | HCV inh | Marburg entry inh
O=C(NCc1ccccc1Cl)c1ccc2c(c1)N(Cc1ccccc1)CCS2 | n | n | n | n | x | u
O=C(CSc1nnc(COc2ccccc2)o1)Nc1cc(C(F)(F)F)ccc1Cl | n | n | n | n | x | n
CCOC(=O)c1cccc(-[n+]2c(-c3ccccc3)cc(-c3ccccc3)cc2-c2ccccc2)c1 | n | -99 | n | x | u | x
COc1cc2c(c(OC)c1OC)-c1ccc(O)cc1C(NC(C)=O)CC2 (centres undefined) | u | -94.9 | n | u | n | u
O=c1c(O)c(-c2ccccc2)oc2ccc3occc3c12 | n | x | n | x | x | x
COc1ccc(-c2oc3cc(O[C@@H]4OC(CO)C(O)C(O)C4O)c(OC)c(O)c3c(=O)c2OC)cc1O (some centres undefined) | n | x | n | x | x | x
CCOC(=O)c1cc(-c2ccc(N3CCOCC3)cc2)nn1-c1ccc(F)cc1F | n | n | n | u | 11µM | n
Cc1ccc(CN2CCCn3nc(C(=O)NCCc4ccc(Cl)cc4)cc3C2=O)cc1 | n | n | n | n | x | x
Cc1[nH]c2ccc(C(=O)OC(C)C(=O)NC3(C#N)CCCCC3)cc2c1C (centres undefined) | n | n | n | u | 14.1µM | u
CCC1CCCCN1c1nc(-c2ccncc2)nc2ccccc12 (centres undefined) | x | u | x | u | 11µM | 9.2µM
CC(C)(C)c1cc(C=C(C#N)C#N)cc(C(C)(C)C)c1O | u | -100 | 1µM! | 0.41µM | u | 2.1µM
COC(=O)c1ccc(/C=C2/SC(=S)N(CCCC(=O)Nc3ccccn3)C2=O)cc1 | n | -85 | n | n | n | u
Cc1ccccc1-c1noc(-c2ccccc2OCC(=O)Nc2cccc([N+](=O)[O-])c2)n1 | n | n | n | n | x | n
O=C(Nc1nccs1)c1ccc(-c2ccc([N+](=O)[O-])cc2)o1 | n | u | n | n | n | n
CC(=O)N1CCN(c2nc3cc(C)ccc3cc2CN(C(=O)c2cccc3ccccc23)C2CC2)CC1 | n | x | n | x | x | x
CC(C)Cn1c(N)c(S(=O)(=O)c2cccs2)c2nc3ccccc3nc21 | u | x | x | u | u | n
Cc1ccc(S(=O)(=O)N2CCCN(c3nc4cc(C)ccc4cc3C#N)CC2)cc1 | n | n | n | n | 22.4µM | u
CC1=CC(=C(C#N)c2nc3ccccc3s2)C=C(C)N1CC1CCCO1 (centres undefined) | n | n | n | n | 11µM | u
CC1OC(OC2C(O)CC(OC3C(O)CC(OC4CCC5(C)C(CCC6C5CCC5(C)C(C7=CC(=O)OC7)C(O)CC65O)C4)OC3C)OC2C)CC(O)C1O (centres undefined) | 0.32µM | -97 | x | 0.32µM | u | u
COc1ccc(O[C@H]2C=C[C@@H](c3ccccc3)O[C@H]2COC(=O)CCC(C)=NO[C@@H](C)c2cc(-c3c(C)cc(C)cc3C)no2)cc1 | x | x | x | x | x | n
CC(=O)c1c(C)nc2sc3c(=N)n(N)cnc3c2c1-c1ccc(Cl)cc1 | 4.5µM | u | 3.5µM | n | u | u
Cc1cc(C)cc(-n2nnnc2SCC(=O)Nc2cccc(NC(=O)c3ccco3)c2)c1 | n | n | u | n | u | u
COc1cc2c(c(OC)c1OC)-c1ccc(O)cc1[C@@H](NC(C)=O)CC2 | u | -78.4 | n | x | n | x
C[C@H]1O[C@@H](O[C@H]2[C@@H](O)C[C@H](O[C@H]3[C@@H](O)C[C@H](O[C@H]4CC[C@@]5(C)[C@H](CC[C@@H]6[C@@H]5CC[C@]5(C)[C@@H](C7=CC(=O)OC7)CC[C@]65O)C4)O[C@@H]3C)O[C@@H]2C)C[C@H](O)[C@@H]1O | 0.089µM | x | 7.1µM | 0.21µM | n[8.37 µM] | 0.058µM
CCC(=O)Nc1nc(-c2ccc3c(c2)CC(C)N3S(C)(=O)=O)cs1 (centres undefined) | n | n | n | n | u | u
SMILES | VACV Venus inh | HCMV inh | Vaccinia mCherry | Lassa entry inh | HCV inh | Marburg entry inh
Cc1c(CC(=O)NCCCCCC(=O)O)c(=O)oc2cc3c(cc12)CCC(C)(C)O3 | n | n | n | n | n | u
CCCCNC(=O)COC(=O)c1c2c(nc3ccccc13)CCC2 | n | n | n | n | u | n
COCCCn1c(SCc2cccc(C(F)(F)F)c2)nc2cc(OC)c(OC)cc2c1=N | x | n | x | u | n | n
CCOc1ccccc1N1CCN(C(=O)c2ccc(Cl)c(S(=O)(=O)N3CCCCC3)c2)CC1 | n | n | n | u | 10µM | u
CCOC(=O)c1cnc2c(C)cc(Cl)cc2c1N1CCN(C)CC1 | n | -62 | n | n | n | n
O=C(Nc1ccccc1)c1ccc(-c2ccc([N+](=O)[O-])cc2)o1 | n | -66 | n | n | n | n
CCOC(=O)c1c(C)n(-c2ccccc2)c2ccc(OC(=O)COc3ccc(Cl)cc3)cc12 | n | n | n | n | x | x
CCc1ccc(NC(=O)CSc2nccn2-c2ccc(F)cc2)cc1 | n | -65.7 | n | n | x | x
C=C(NNC(C)=O)c1ccc(O)cc1 | n | x | n | x | x | x
C(=N\Nc1nc2ccccc2[nH]1)/C1CCCCC1 | n | -87 | n | u | n | n
